Results taken from PubChem BioAssay AID777 (Sanford-Burnham Center for Chemical Genomics, 2007).
Among all 96,000 compounds or so, about 19,000 (20%) were called active.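 Rule for the calls: active = blocking of liver enzyme CYP2C9 beyond about 50% at 5 µM (limit read from the data); inactive = the rest.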 Only a sample is shown.

Target: Cytochrome P450 2C9 (Homo sapiens) (UniProt P11712)
Test: blockers of cytochrome P450 2C9 activity – biochemical, luminescence, ADME assay, primary screen (AID 777)
Details: CYP2C9 Supersomes, luciferin-H conversion, at 5 µM, hits give high values

Chain of Cytochrome P450 2C9 (Homo sapiens) (P11712 whole entry, looked up): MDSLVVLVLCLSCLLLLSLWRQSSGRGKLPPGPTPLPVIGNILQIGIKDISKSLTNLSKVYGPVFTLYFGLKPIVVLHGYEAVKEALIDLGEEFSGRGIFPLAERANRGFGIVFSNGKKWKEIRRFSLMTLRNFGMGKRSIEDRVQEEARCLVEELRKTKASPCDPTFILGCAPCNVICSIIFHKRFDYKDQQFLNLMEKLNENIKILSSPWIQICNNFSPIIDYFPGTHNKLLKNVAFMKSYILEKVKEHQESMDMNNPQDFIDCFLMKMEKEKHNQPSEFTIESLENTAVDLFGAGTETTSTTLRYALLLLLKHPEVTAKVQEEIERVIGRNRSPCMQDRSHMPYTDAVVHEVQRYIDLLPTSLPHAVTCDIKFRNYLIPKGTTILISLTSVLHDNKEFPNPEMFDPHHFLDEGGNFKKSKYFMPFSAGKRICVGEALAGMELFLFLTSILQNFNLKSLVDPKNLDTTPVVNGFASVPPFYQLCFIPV

inhibition, inactive:
O=C(CC1OC(=O)c2ccccc21)NC1CCCCC1 (stereo unspecified) -99.1%
Cc1nnc(SCC(=O)NCc2ccccc2)s1 -1%
CCOC(=O)C(Sc1ncc(C#N)c(N)n1)C(C)C (stereo unspecified) 25.3%
CCOC(=O)c1[nH]c2ccc(C)cc2c1N=C(C)N(C)C -7.9%
O=C(CC1(O)C(=O)N(CN2CCOCC2)c2ccccc21)c1ccccc1 (stereo unspecified) -1%
CCOC(=O)c1sc(NC(=O)CCN2CCOCC2)c(C(=O)OCC)c1C 40.4%
O=C1CCCC2=C1C(c1ccccc1)n1c(s/c(=C/c3cccc(F)c3)c1=O)=N2 (stereo unspecified) 49.7%
O=S(=O)(NCc1cccnc1)c1ccc(Cl)nc1 6.6%
CCOc1ccc2[nH]c(=O)c(C(c3nnnn3CCOC)N3CCOCC3)cc2c1 (stereo unspecified) 6.5%
COCCCNC(=O)Cn1cc(C(=O)C2CC2)c2ccccc21 11.2%
Cc1c(C(=O)NCc2ccccc2)cnn1-c1ccccc1 -4%
COc1ccc(C2=NOC3(CC(=O)N(c4ccc(C)cc4)C3=O)C2)cc1 (stereo unspecified) 12%
CCNc1nc(SCCOc2ccccc2)nc(N(C)C)n1 -4.3%
Cc1cccc(-n2c(N)cc(=O)nc2SC(C)C(=O)NC2CCCCC2)c1 (stereo unspecified) 27.7%
CC(C)(C)c1cc2cccnc2n1Cc1ccccc1 0.7%
COc1ccc(-c2nc3n(c2Br)CCC3)cc1 2.9%
Cc1ccc(C)c2[nH]c(=O)c(CCNC(=O)CC(C)C)cc12 30.9%
CCOc1ccccc1NC(=O)C12CC3CC(C1)CC(c1ccc(C)cc1)(C3)C2 -16%
COc1ccc(Nc2nc(Cl)nc(NCc3ccco3)n2)cc1 5.9%
CN(C)c1ccnc2sc3c(=O)n(Cc4ccccc4)cnc3c12 49.6%
CN(CC(=O)Nc1cccc2c1CCCC2)S(=O)(=O)c1ccc(Cl)cc1 -18.4%
COc1ccc2[nH]c3c(=O)n(Cc4ccco4)cnc3c2c1 26%
CCCOc1ccc(C2NC(=O)NC(c3ccccc3)=C2C(C)=O)cc1OCC (stereo unspecified) 37.3%
CCOc1ccc(CCNC(=O)C2CCN(c3ccc(N4CCOCC4)nn3)CC2)cc1OCC 14%
c1n[nH]c(NCc2ccc3c(c2)OCO3)n1 1%
Nc1nnnn1/N=C/c1cccs1 -2%
COc1ccc(N2CCN(C(=O)CNC(=O)c3ccc(C(C)(C)C)cc3)CC2)cc1 22.1%
Cc1ccc(NC2=NC(c3ccccc3)n3c(nc(C)cc3=O)N2)cc1 (stereo unspecified) 35.5%
Cc1cccc2c(=O)n3c(nc12)CCCCC3 21%
CCc1nc(C)cn1S(=O)(=O)c1cc(OC)c(C)cc1C 7.6%
NC(=NC(=O)c1ccccc1)N1CCOCC1 4.1%
CC(C)C(=O)N1CCN(CCN=CC2=C(O)CC(c3ccco3)CC2=O)CC1 (stereo unspecified) -7.6%
CCN1CCN(C(=O)c2cc3cc4ccc(OC)cc4nc3s2)CC1 -5.1%
CCn1c2ccccc2c2cc(NC(=O)C/C(C)=N/NC(=O)c3ccccc3N)ccc21 -17.8%
CSc1ccc(/C=N\NC(=O)COc2ccc(Cl)cc2Br)cc1 36%
CCCN1Cc2cccc(C(=O)Nc3ccc(S(=O)(=O)N4CCCCCC4)cc3)c2C1=O 38%
COc1ccccc1CNC(=O)CCCn1c(=O)c2ccccc2n(CC(=O)NC2CCCC2)c1=O 44.7%
Cc1ccc(CCn2c3c(c4ccccc42)CN(C)CC3)cn1 -27.5%
COC(=O)c1nc(NC(=O)c2ccccc2)n[nH]1 0.3%
CC(C)(C)n1nnnc1C(c1cccs1)N(Cc1cccnc1)CC1CCCO1 (stereo unspecified) 19.7%
Cc1cccc(OCc2nnc(SCn3nnc4ccccc4c3=O)o2)c1 35.9%
CCNC(=O)c1sccc1-n1cccc1 16.1%
CCN(CC)CCN1C(=O)C(=O)/C(=C(/O)c2ccccc2)C1c1ccccc1F (stereo unspecified) -5.9%
C/C(=N\c1nc2ccccc2n1C)c1cc(Cl)ccc1O -7.5%
CCOCCN(C=O)c1cccc(OC)c1 -20.4%
CC(C(=O)Nc1ccc(F)c(F)c1F)N1CCCCCC1 (stereo unspecified) 13.7%
CC1CSc2nnc(CCc3ccccc3)n21 (stereo unspecified) -10.1%
CCCCN=C(N)/C(C(=O)OCC)=C(\O)c1ccc(OC)cc1 20.5%
CN(C)c1ccc(CNC23CN4CN(CN(C4)C2)C3)cc1 -4.7%
COc1cccc(NC(=O)Cc2ccc(C)cc2)c1 21.1%
CCc1ccc(NC(=O)CSc2nc3ccccc3c(=O)n2CCN2CCOCC2)cc1 47.5%
O=C(COc1ccccc1F)NC1CC1 -15.2%
CCn1c(SCC(=O)Nc2cccc(F)c2)nnc1-c1cc2cc(Br)ccc2o1 36%
CCOc1ccc(OCC)c(NC(=O)C2CCN(S(=O)(=O)c3c(C)noc3C)CC2)c1 48.4%
Cc1c(C(=O)N2CC(C)OC(C)C2)sc2nc(-c3ccccc3)cn12 (stereo unspecified) 1.3%
CC(=O)Oc1cc2c(C(=O)NCCN3CCOCC3)c(C)oc2c2ccccc12 24.6%
CC1=C(C(=O)Nc2ccc(Cl)cc2)C(c2ccco2)NC(=O)N1 (stereo unspecified) 0.4%
Cn1c2c(c(=O)n(C)c1=O)C(c1ccc(O)cc1)Nc1ccccc1O2 (stereo unspecified) 19.1%
O=C(COc1ccc(F)cc1)N(CC1=CCS(=O)(=O)C1)c1ccccc1 -18.6%
COc1ccc(-c2cc(C(=O)NC(C(=O)O)C(C)C)c(C)o2)cc1OC (stereo unspecified) 21%
CCCCCCCC(=O)NC(Nc1ccccc1OC)C(Cl)(Cl)Cl (stereo unspecified) 12.1%
COc1cccc(-c2cc3nc4c(c(N5CCC6(CC5)OCCO6)n3n2)CCCC4)c1 49.8%
Cn1c(=O)cc(OCCCC(=O)N2CCN(Cc3ccc4c(c3)OCO4)CC2)c2ccccc21 9.3%
CCOc1cccc(C(=O)Nc2nnc(-c3cccs3)s2)c1 -32.5%
Cc1ccccc1OC(=O)Cn1c(C(F)(F)F)nc2ccccc21 30.1%
CCOC(=O)CNC(=O)CSc1nnc(COc2ccc(Cl)cc2)n1CC 19.6%
COC(=O)Cc1cc(=O)n(-c2nc3ccccc3s2)[nH]1 18.5%
O=S(=O)(Nc1ccccc1N1CCOCC1)c1ccc(Cl)s1 10.6%
COc1ccc2[nH]c(C)c(CCN(Cc3cccs3)C(=S)Nc3ccccc3OC)c2c1 43.2%
Cc1cccc(N(CC(=O)Nc2ccc(-c3nc4ccc(C)cc4s3)cc2)S(C)(=O)=O)c1 6.7%
O=C(Nc1cc2ccccc2oc1=O)C1CCCCC1 3.6%
O=C(O)c1ccc(F)c(S(=O)(=O)Nc2ccccc2)c1 17%
COc1ccc(C(C#N)N2N=C(C)CC2(C)C)cc1 (stereo unspecified) -2.1%
O=C(Cn1cc(-c2nnnn2-c2ccc(Cl)cc2)c(=O)c2ccccc21)c1ccccc1 -11.4%
COc1ccc(N2C(=O)CCC(C(=O)N(C)C3CCCCC3)C2c2ccc(OC)c(OC)c2)cc1 (stereo unspecified) 10.7%
CCOC(=O)c1nnn(-c2nc(OC)nc(N(C)C)n2)c1-c1ccccc1 6.1%

inhibition, active:
Cc1ccc(CNC(=O)CCCNC(=O)c2ccc(Cl)cc2)n1C 80.5%
Cc1cccc2cc(CN(Cc3nnnn3Cc3ccccc3)C3CCCC3)c(=O)[nH]c12 91.5%
COc1cc(C2CC(=O)N3CN(Cc4ccccc4)CSC3=C2C#N)ccc1OCc1ccccc1 (stereo unspecified) 86.4%
COc1ccc(CC(=O)c2ccc(O)cc2O)cc1OC 53.9%
CCN(CC)S(=O)(=O)c1cccc(C(=O)NCC(=O)OCC(=O)NCc2ccccc2)c1 63.3%
Cc1ccnc(N2C(=O)c3ccccc3C2Nc2ccc3c(c2)OCCO3)c1 (stereo unspecified) 71%
O=C(NCc1ccco1)c1ccc(Cn2c(=O)c3sccc3n(Cc3ccc(F)cc3)c2=O)cc1 79.7%
COc1ccccc1N1CCN(C(=O)c2cc3c(-c4ccc(Cl)cc4)nn(C)c3s2)CC1 97.6%
COc1ccccc1N(C(=O)Cn1nnc2ccccc21)C(C(=O)NCc1ccco1)c1ccc(C)o1 (stereo unspecified) 70.3%
O=C(Nc1nccs1)C1CCCN1S(=O)(=O)c1cccc2cccnc12 (stereo unspecified) 53.9%
CCc1nnc(NS(=O)(=O)c2ccc(NS(=O)(=O)c3ccccc3)cc2)s1 77.5%
CC(C)CCn1c(CN(C)Cc2ccccc2)nc2c1c(=O)n(C)c(=O)n2C 95.6%
Cc1nn(CC(=O)Nc2nc3ccccc3s2)c(C)c1[N+](=O)[O-] 89.2%
Cc1cccc(Cn2c(N3CCN(c4ccccc4)CC3)nc3c2c(=O)n(C)c(=O)n3C)c1 66.1%
CCN(CC)C(=O)CSc1nc2ccccc2n1CC(=O)N1CCN(c2ccccc2OC)CC1 51.4%
Cc1cccc(N2CCN(S(=O)(=O)c3ccc4[nH]c(=O)c(=O)[nH]c4c3)CC2C)c1 (stereo unspecified) 52.5%
CCOC(=O)c1c(-c2ccccc2)csc1NC(=S)NC(=O)c1ccccc1 55%
Cc1occc1C(=O)Nc1cccc(Cn2cccn2)c1 51.4%
O=c1c2ccccc2nnn1CSc1nc2sc3c(c2c(=O)n1CC1CCCO1)CCC3 (stereo unspecified) 84.8%
Cc1ccc2c(c1)c1ncn(CCC3=CCCCC3)c(=O)c1n2C 87.4%
